Only some compounds are listed: those with a hit (about 21% of all), similar ones and a draw of the others.
Giardia FBPA inh = blocks Giardia fructose-bisphosphate aldolase activity. purified Giardia FBPA. 0.71% of 290,000 active. Potency, µM (series often up to 59.6 µM), for inactives: at the highest dose activity, negative = inhibition, usual class: inhibitors; further: potency means the concentration at half of the fitted maximal effect; on the % scale 0 is the no-effect control and ±100 the full control effect; nearly all actives have a fitted effect of over 55% in size
Target sequence (A8B2U2 whole entry, looked up): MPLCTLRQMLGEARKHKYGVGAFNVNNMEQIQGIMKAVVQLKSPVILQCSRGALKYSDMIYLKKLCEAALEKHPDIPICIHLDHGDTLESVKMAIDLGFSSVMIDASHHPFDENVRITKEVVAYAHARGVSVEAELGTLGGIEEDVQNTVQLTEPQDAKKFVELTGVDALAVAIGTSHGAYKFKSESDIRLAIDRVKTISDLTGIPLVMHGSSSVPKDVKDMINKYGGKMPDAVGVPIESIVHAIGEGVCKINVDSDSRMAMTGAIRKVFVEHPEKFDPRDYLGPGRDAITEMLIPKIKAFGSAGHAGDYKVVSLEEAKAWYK
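Giardia FBPA (40 nM reagent) was preincubated 10 min at RT with compound (up to 57.5 uM final), then substrate plus GAPDH/TPI/NAD/arsenate coupling system with diaphorase/resazurin was added; resorufin fluorescence (525/598 nm) was read after 20 min.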
Pf growth 96h = P. falciparum growth inhibition at 96 hours. P. falciparum luciferase reporter growth, 96 h. Potency, µM (doses to about 28.7 µM), without a hit: top-dose activity change, negative = inhibition, hits mostly inhibitors. 6.9% of 320,000 active. AID 504834; further: potency means the concentration at half of the fitted maximal effect; on the % scale 0 is the no-effect control and ±100 the full control effect
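Luminescence readout: decreased luciferase signal marks inhibited growth of reporter-expressing P. falciparum in infected red cells (2% hematocrit, 0.05% parasitemia final), exposed to compound two generations (96 h, 37 C, 5% CO2).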
CHX counter = counter-screen hit for Shiga toxin inhibitors, cycloheximide; cell reporter, cycloheximide protein synthesis inhibition counterscreen; max response, %; 12% of 300,000 active; AID 2314; in the data active means max response mostly above about 13%, no sharp cut-off; inactive means mostly below about 14%; further: read at 38.3 µM for the half of the compounds with a filed dose; 0% is about no effect
NS1 function inh = influenza NS1 inhibition; AID 2326; 0.4% of 270,000 active; Potency, µM (top dose mostly 46.1 µM), without a hit: top-dose activity, positive = more growth; calls by dose curve; further: potency means the concentration at half of the fitted maximal effect; actives are rising curves; nearly all actives have a fitted effect of over 50% in size
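A cell-based growth assay was used: compounds that relieve NS1-induced slow growth of budding yeast raise OD600. Assay medium was yeast nitrogen base with ammonium sulphate and -URA supplement, pH 6.0, with 2% galactose.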
Shiga inhibitor = blocks Shiga toxin action in Vero cells; Vero cells, Shiga toxin protein synthesis inhibition reporter; inhibition, % at 38.7 µM; 9.2% of 290,000 active; in the data active means inhibition mostly above about 28%, no sharp cut-off; inactive means mostly below about 43%; further: 0% is about no effect
Pf growth 48h = P. falciparum growth inhibition at 48 hours (one generation). P. falciparum luciferase growth in erythrocytes, 48 h. Potency, µM (top dose mostly 28.7 µM), inactives show top-dose activity change, negative = inhibition, actives largely listed as inhibitors. AID 504832. 5.9% of 310,000 active; further: potency means the concentration at half of the fitted maximal effect; on the % scale 0 is the no-effect control and ±100 the full control effect
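Cell-based growth assay: transgenic P. falciparum expressing firefly luciferase, cultured in red cells within RPMI 1640 containing 0.5% w/v Albumax, 24 mM bicarbonate and gentamycin. A drop in luciferase activity indicates inhibition.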
The depositor's hits bear a star; u = inconclusive; x = not tested or not shown; [ ] = remark or other dose. Unless noted, the call rests on the fitted dose curve; in most records, active means well fitted curve in the direction sought with a large enough effect; inconclusive means small, poorly fitted or top-dose-only effect, or another doubt; inactive means no such curve, though single readings can be large; an effect the other way counts as inactive or inconclusive.

SMILES | Giardia FBPA inh | Pf growth 96h | CHX counter | NS1 function inh | Shiga inhibitor | Pf growth 48h
COc1ccc(/C=N/Nc2nc3ccccc3o2)cc1O | -10% | 276% | 36* | -2% | 76 | x
Cc1cccn2c1nc(=S)n2C(=O)c1ccco1 | -5% | 23% | 43* | 7% | 82* | 57%
CCOc1ccccc1NC(=O)c1cc(S(=O)(=O)NCc2ccco2)ccc1F | x | 51% | 42* | -3% | 35* | -30%
CC[C@H](C)[C@H](NC(=O)[C@H](Cc1ccccc1)NC(=O)[C@H](CCC(=O)O)NC(=O)[C@H](CCCCN)NC(=O)[C@H](C)NC(=O)[C@H](C)NC(=O)[C@H](CCC(N)=O)NC(=O)CNC(=O)[C@H](CCC(=O)O)NC(=O)[C@H](CC(C)C)NC(=O)[C@H](Cc1ccc(O)cc1)NC(=O)[C@H](CO)NC(=O)[C@H](CO)NC(=O)[C@@H](NC(=O)[C@H](CC(=O)O)NC(=O)[C@H](CO)NC(=O)[C@@H](NC(=O)[C@H](Cc1ccccc1)NC(=O)[C@@H](NC(=O)CNC(=O)[C@H](CCC(=O)O)NC(=O)[C@H](C)NC(=O)[C@@H](N)Cc1cnc[nH]1)[C@@H](C)O)[C@@H](C)O)C(C)C)C(=O)N[C@@H](C)C(=O)N[C@@H](Cc1c[nH]c2ccccc12)C(=O)N[C@@H](CC(C)C)C(=O)N[C@H](C(=O)N[C@@H](CCCCN)C(N)=O)C(C)C | -1% | x | 10 | x | -3 | x
O=C(Nc1ccccc1Cl)c1cccc(NC(=O)C2CCCC2)c1 | 8% | 1% | 12* | -43% | 2 | -16%
Cc1csc(NC(=O)CN2C(=O)c3ccccc3S2(=O)=O)n1 | x | 13µM* | -2 | 3% | -23 | 16%
CCc1cccc2c(C(=O)COC(=O)c3nccnc3N)c[nH]c12 | x | 3% | x | x | x | -2%
O=S1(=O)c2cccc3cccc(c23)N1CCCN1CCN(c2ccc(F)cc2)CC1 | -5% | -26% | 5 | x | -9 | -15%
O=C(Cn1cc2c(n1)CCCC2)NCc1cccs1 | 1% | 5.2µM* | 3 | -10% | -5 | x
COc1ccc(-c2c(C)nn3c(N4CCC5(CC4)OCCO5)cc(C)nc23)cc1OC | -2% | -1% | 2 | -16% | -4 | 12µM*
CCN(CC)S(=O)(=O)c1cccc(-c2nnc(SCCCC(=O)c3ccccc3)o2)c1 | 7% | u | 11 | -36% | 17 | u
Cc1ccc(S(=O)(=O)N2CCCN(S(=O)(=O)c3ccc4ccccc4c3)CC2)cc1 | 6% | 10µM* | -1 | 10% | 8 | u
Cc1cccc(C(=O)NC(=S)Nc2ccc(Cc3ccncc3)cc2)c1 | -7% | u | 15 | -41% | 38 | u
COc1ccc(S(=O)(=O)Nc2nc3ccccc3s2)cc1OC | 17% | x | 15 | -1% | 30 | 37%
CCCOc1ccc(-c2c(C(=O)N/N=C/C3CCCCC3)nnn2-c2nonc2N)cc1 | x | u | -2 | u | -6 | 13%
C/C(=N\Nc1ccc(S(N)(=O)=O)cc1[N+](=O)[O-])c1cccnc1 | -2% | -3% | -7 | 3% | 2 | 22%
O=C(/C=C/c1cccc(F)c1)NCCCn1ccnc1 | -13% | 21% | 7 | 6% | -4 | x
COc1ccc(CCNC(=O)CNCCc2ccc(F)cc2)cc1 | -29% | 0% | -2 | -3% | 1 | x
C/C(=N\Nc1ccc(Cl)c(C(=O)O)c1)c1ccc[nH]1 | -24% | 37% | 51* | 3% | 157* | -6%
C/C(=N\NC(=O)c1ccc(N2CCCC2=O)cc1)c1ccncc1 | -2% | 11% | -3 | 12% | 1 | 3%
CCOC(=O)c1c(N2C(=O)Nc3ccccc3N2O)sc2c1CCCCC2 | 29% | u | -2 | 17% | 1 | -1%
COc1ccc(N2C(=O)CC(NNC(=O)c3ccc(Br)s3)C2=O)cc1 (centres undefined) | 3% | -33%[5.75 µM] | 1 | 7% | 8 | 10%
CC(C)CC(CSc1ccc(Br)cc1)N1CCN(CCc2ccccc2)CCC1=O (centres undefined) | 1% | x | 29* | x | 49* | x
O=C(NC12CC3CC(CC(C3)C1)C2)c1ccc(-c2cccc(Cl)c2)o1 | 1% | u | 35* | -4% | 83* | 3%
CC(=O)Nc1cc(C(=O)c2ccccc2)ccc1N1CCOCC1 | 1% | 18% | -4 | 1% | -7 | 7%
SMILES | Giardia FBPA inh | Pf growth 96h | CHX counter | NS1 function inh | Shiga inhibitor | Pf growth 48h
CCOC(=O)C1(Cc2cccc(Cl)c2)CCCN(C(=O)c2ccoc2C)C1 (centres undefined) | x | u | 10 | -70% | 25 | u
COc1cc(NC(=O)COC(=O)CO/N=C(\C)c2ccc3c(c2)OCO3)cc(OC)c1OC | x | 40% | x | x | x | 15%
Cc1sc(NC(=O)c2ccccc2F)c(CN2CCCCC2)c1C | 3% | u | 50* | -17% | 127* | 34%
O=C(Cc1ccccc1)N/N=C/C=C/c1ccccc1[N+](=O)[O-] | -1% | 85% | 16* | -8% | 18 | 49%
Cc1cc2nc(CS)[nH]c2cc1C | u | u | 17* | 6% | 60 | u
CC(C)C(c1nnnn1C(C)(C)C)N1CCC(Cc2ccccc2)CC1 (centres undefined) | 2% | 51% | -5 | u | -9 | 9.3µM*
CCOC(=O)c1c(C)[nH]c(C(=O)COC(=O)C2(C)CC2(Cl)Cl)c1C (centres undefined) | 2% | 12% | 53* | -8% | 49 | x
O=C(CC1SC2=NCCN2C1=O)Nc1ccc(Br)cc1 (centres undefined) | 3% | x | -4 | 11% | -2 | -14%
C[C@@]12C[C@H](O)C3[C@H](CCC4=CC(=O)CC[C@]43C)[C@H]1CC[C@@H]2c1csc(-c2ccccc2)n1 (some centres undefined) | x | x | x | -5% | x | x
CCc1ccccc1OCC(=O)Nc1ccc(N2CCCC2)cc1C | x | 2.6µM* | x | x | x | 5.2µM*
Fc1ccccc1/C=N/Nc1ccc(Cl)nn1 | -3% | 45% | 10 | -3% | 38* | x
O=C(C1CCCCC1)N1CCCC(c2nc3c(nnn3Cc3ccccc3)c(=O)[nH]2)C1 (centres undefined) | 1% | x | -2 | 0% | -20 | u
Cn1cccc1C(=O)N1CCC2(CCCN(c3ccc(-c4ccccc4)cc3)C2)CC1 | -8% | x | x | x | x | x
COc1cc(C(=O)Oc2ccc3c(OC)c4ccoc4nc3c2OC)cc(OC)c1OC | 5% | x | x | x | x | x
C=CCn1cccc(C(=O)Nc2cc(OC)c(OC)c(OC)c2)c1=O | 0% | u | 2 | x | -3 | u
CC(=O)c1cccc(Nc2nc(-c3sc(C)nc3C)cs2)c1 | -10% | 362% | 12* | -14% | 20 | -20%
CC(C)(CO)Nc1nc(Nc2ccccc2)nc(Nc2ccccc2)n1 | -13% | 7.4µM* | -1 | -9% | -5 | 13µM*
CN1CCN(C(=S)c2cn(Cc3ccc(Br)cc3)c3ccccc23)CC1 | -11% | -1% | -1 | x | -16 | u
CS(=O)(=O)c1cccc(C(=O)Nc2ccc(S(=O)(=O)N3CCCCC3)cc2)c1 | x | 9.3µM* | x | x | x | u
CNNC(=S)NCCC1=CCCCC1 | -8% | 30% | 16* | -2% | 18 | 13%
O=C(Cn1cc([N+](=O)[O-])ccc1=O)NC1CCCCC1 | x | -21% | x | x | x | 11%
Cc1cc(=O)n(C(NC(=O)c2ccccc2)C(=O)c2ccccc2)cn1 (centres undefined) | -5% | -8% | 19* | 11% | 29 | 41%
CN(C)S(=O)(=O)Oc1cc(Cl)ccc1C(=O)Nc1ccc(F)cc1F | 0% | u | 35* | x | 42 | u
